GLD-1 TGE inh: GLD-1-TGE RNA interaction inhibition (C. elegans); AID 2280; purified GLD-1 + fluorescein TGE RNA, fluorescence polarization; inhibition, % at 5.96 µM; actives 0.44% (n = 320,000);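 active = percent inhibition above a per-plate cutoff, the plate mean of test compounds plus 3 SD, cut at about 30% in these data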;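 also: 0% = DMSO wells with GLD-1 and probe and 100% = wells lacking GLD-1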
Target sequence (Q17339 whole entry, looked up): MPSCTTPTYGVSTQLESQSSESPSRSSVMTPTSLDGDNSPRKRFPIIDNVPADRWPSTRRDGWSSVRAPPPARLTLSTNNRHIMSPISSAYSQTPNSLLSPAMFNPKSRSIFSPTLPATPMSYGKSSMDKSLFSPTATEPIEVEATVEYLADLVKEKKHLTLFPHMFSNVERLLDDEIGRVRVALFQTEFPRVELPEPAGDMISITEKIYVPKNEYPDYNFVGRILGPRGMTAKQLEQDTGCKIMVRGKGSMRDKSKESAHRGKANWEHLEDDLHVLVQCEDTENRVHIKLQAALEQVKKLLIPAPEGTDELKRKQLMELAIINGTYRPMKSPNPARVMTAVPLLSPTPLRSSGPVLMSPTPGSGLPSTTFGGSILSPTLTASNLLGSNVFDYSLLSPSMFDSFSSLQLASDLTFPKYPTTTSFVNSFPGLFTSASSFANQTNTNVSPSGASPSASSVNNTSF
BCLXL inh: inhibitors of human Bcl-xL. Q07817. actives 0.7% (n = 320,000). GST-Bcl-xL / FITC-Bim BH3 peptide fluorescence polarization. inhibition, % at 10.9 µM;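 active = inhibition above the mean of all tested compounds plus 3 SD, cutoff set per campaign, cut at about 30% in these data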;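 also: 0% = DMSO wells and 100% = unlabeled Bim-BH3 peptide competitor; inhibitors lower millipolarization by displacing the labeled peptide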
Target sequence (Q07817 whole entry, looked up): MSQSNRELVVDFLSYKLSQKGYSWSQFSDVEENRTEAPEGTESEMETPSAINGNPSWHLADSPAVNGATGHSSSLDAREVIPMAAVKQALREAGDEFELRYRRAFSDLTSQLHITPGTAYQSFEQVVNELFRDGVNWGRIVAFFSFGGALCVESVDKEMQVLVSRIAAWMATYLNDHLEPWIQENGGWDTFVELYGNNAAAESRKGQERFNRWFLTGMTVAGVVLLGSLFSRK
Mcl1-Noxa inh: disrupts binding of human Mcl-1 to Noxa peptide | Q07820 | actives 1.5% (n = 220,000) | inhibition, % at 21.7 µM | TR-FRET Mcl-1/Noxa peptide binding, 2 h;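 active = compounds that cut the protein-peptide binding signal by more than 50% relative to plate controls in a single-dose test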;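 also: His-tagged Mcl-1 with rhodamine Noxa BH3 peptide and terbium anti-His antibody; 0% = Mcl-1 plus Noxa peptide wells and 100% = peptide-only wells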
Mcl1-Bid inh: disrupts binding of human Mcl-1 to Bid peptide; TR-FRET Mcl-1/Bid-Dy647 peptide binding, 1536-well; inhibition, % at 21.7 µM; actives 0.97% (n = 220,000);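 active = compounds that cut the binding signal by more than half at the single screening dose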;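 also: His-tagged Mcl-1 with europium anti-His antibody binding Bid BH3 peptide; 0% = Mcl-1 plus peptide wells and 100% = peptide-only wells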
MCL1 BIM primary: disrupts human MCL1 binding to BIM-BH3 peptide; AID 2057; GST-MCL1 / FITC-Bim-BH3 fluorescence polarization; actives 0.68% (n = 320,000); inhibition, % at 10.9 µM;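 active = inhibition above the mean inhibition of all tested compounds plus 3 SD, set per campaign, cut at about 40% in these data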;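 also: 0% = DMSO wells and 100% = unlabeled Bim-BH3 peptide control; higher means more loss of mP so more displacement of Bim peptide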
Bim-Mcl-1: disrupts Bim peptide binding to human Mcl-1; Q07820; AID 1009; actives 0.1% (n = 190,000); inhibition, % at 10 µM; Bead-based flow cytometry, Bim peptide-Mcl-1 binding; in the data active = inhibition above about 40%;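 also: 0% = no compound tracer wells and 100% = peptide blocker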
An asterisk follows results filed as active; nt = not tested or not shown. Sampled rows, rich in hits. Any-hit rate of the full collection: about 2.3%.

SMILES | GLD-1 TGE inh | BCLXL inh | Mcl1-Noxa inh | Mcl1-Bid inh | MCL1 BIM primary | Bim-Mcl-1
CCn1c(SCC(=O)N2CCC(C)CC2)nc2c(c1=O)SCC2 | -1.2 | 4.0 | nt | nt | -0.8 | nt
O=C(Nc1ccc(S(=O)(=O)Nc2nccs2)cc1)c1cc(-c2ccccc2Cl)nc2ccccc12 | 3.8 | 4.6 | 35.6 | 98.7* | 3.2 | -4.0
Cc1ccc(/C=N/NC(=O)c2cc3c(ccc4ccccc43)o2)cc1[N+](=O)[O-] | -0.6 | 2.1 | 25.6 | 75.7* | -3.5 | 0.0
Cc1ccc(/C=N/NC(=O)Cc2ccc(Cl)cc2)s1 | -3.2 | -0.8 | nt | nt | 6.5 | nt
Cc1ccc(S(=O)(=O)c2c(N)n(Cc3ccco3)c3nc4ccccc4nc23)cc1C | 20.4 | 31.7* | 12.2 | -27.7 | 15.2 | -1.0
COc1ccc(OC)c(Nc2nc(-c3cccc([N+](=O)[O-])c3)nc3ccccc23)c1 | 2.6 | 2.3 | 38.1 | 70.0* | -5.3 | 0.0
C=CCSC1=Nc2sccc2C2=NC(=O)CN12 | -2.8 | 6.0 | 56.5* | 22.5 | 18.4 | 0.0
Oc1cccc(Nc2nc(NCC3CCCO3)c3ccccc3n2)c1 (centres undefined) | -2.7 | 3.8 | 57.9* | 8.8 | 5.2 | 0.0
CC(C)CCNC(=O)COC(=O)c1cc(Br)c(Br)s1 | -5.3 | 1.9 | 9.5 | -4.2 | -0.3 | 0.0
CC(=O)Oc1ccc(C2OC(=O)c3ccccc3N2C(C)=O)cc1 (centres undefined) | -0.4 | 3.2 | -14.4 | -4.4 | -0.2 | 0.0
COc1ccc(S(=O)(=O)N2CCN(C)CC2)cc1C(=O)Nc1ccccc1 | -1.0 | 4.2 | nt | nt | 2.7 | nt
O=C(NCCc1ccccc1)C(=O)NCC1OCCN1S(=O)(=O)c1ccc(F)cc1 (centres undefined) | 12.1 | 0.7 | nt | nt | -0.6 | nt
Cc1cc(C)c(S(=O)(=O)/N=C2\C=C(Nc3ccc(C(=O)O)cc3)C(=O)c3ccccc32)c(C)c1 | 11.8 | 24.0 | nt | nt | 31.2 | nt
CCOc1cc(/C=C/C(=O)OCC(=O)NCC2CCCO2)cc(Cl)c1OC (centres undefined) | -3.1 | nt | nt | nt | nt | nt
CCC(SC1=Nc2ccccc2C2=NC(CC(C)C)C(=O)N12)C(=O)Nc1ccc2c(c1)OCO2 (centres undefined) | 5.0 | 10.2 | 62.1* | -34.5 | 13.4 | -3.0
O=[N+]([O-])c1cccc(S(=O)(=O)NCC2CCCO2)c1 (centres undefined) | -7.2 | 5.0 | -12.9 | -20.2 | 3.6 | 51.0*
CCC(C(=O)NCc1ccco1)n1nc(C)c2c(C)n(-c3ccccc3)nc2c1=O (centres undefined) | 4.1 | 0.8 | nt | nt | 2.0 | nt
CN(Cc1ccccc1)C(=O)C1CCN(Cc2ccc(F)cc2)CC1 | 1.4 | 3.9 | 9.0 | 55.1* | 6.9 | -2.0
O=C(c1ccc(F)cc1)[C@@H]1[C@@H](C(=O)c2ccccc2)[C@@]2(C(=O)Nc3ccccc32)[C@H]2c3ccccc3C=CN12 | 34.4* | 26.7 | 17.8 | -10.6 | 2.8 | -5.0
O=C(Nc1ccc(S(=O)(=O)Nc2nccs2)cc1)c1ccc(=O)[nH]c1 | 0.5 | 18.6 | 62.2* | -55.7 | 19.2 | 3.0
O=c1ccc2c(o1)/C(=C/C=C(Cl)Cl)CCC2 | 4.6 | 0.2 | 49.2 | 59.1* | 8.0 | 0.0
Nc1ccc(C(=O)OCC(=O)Nc2ccc3c(c2)OCO3)cc1[N+](=O)[O-] | -0.8 | 5.5 | 51.9* | -33.2 | -3.5 | 0.0
O=C(NCc1ccc(CNC(=O)c2ccco2)cc1)c1ccco1 | 1.1 | 2.2 | nt | nt | 4.0 | nt
Cc1cc(=O)nc2c3ccccc3n(C(C)C(=O)NCCC(C)C)n12 (centres undefined) | -1.9 | 3.5 | -10.6 | 13.8 | 5.2 | nt
CCOc1ccc(OCCOC(=O)CNC(=O)c2ccc(Cl)cc2Cl)cc1 | 6.8 | -9.2 | nt | nt | -15.8 | nt
SMILES | GLD-1 TGE inh | BCLXL inh | Mcl1-Noxa inh | Mcl1-Bid inh | MCL1 BIM primary | Bim-Mcl-1
Cn1ccnc1C(O)c1ccccc1 (centres undefined) | -3.2 | 3.6 | -3.5 | -9.3 | -2.6 | 0.0
Cn1ncc(N=Cc2c(O)ccc3ccccc23)c1C(=O)Nc1cccc(Cl)c1 | 10.1 | 31.1* | 44.1 | 54.7* | 45.8* | 2.0
Cc1ccccc1-c1cc2nc(-c3ccc([N+](=O)[O-])cc3)cc(=O)n2[nH]1 | -6.8 | 5.0 | -12.2 | -60.1 | 0.2 | 0.0
Cc1c(CCC(=O)NCCCn2ccnc2)c(=O)oc2c(C)c3oc4c(c3cc12)CCCC4 | -1.0 | 3.9 | nt | nt | 5.8 | nt
O=C(Cc1cccs1)N/N=C/C=C\c1ccco1 | 21.4 | 19.5 | 90.2* | -17.0 | 38.7 | -2.0
N#Cc1ccccc1OCC(=O)NNC(=O)CNC(=O)c1ccc(Br)o1 | 7.4 | nt | nt | nt | nt | nt
CCN(CC)CCn1c(NCc2ccccn2)nc2ccccc21 | 4.1 | -1.3 | 34.2 | 85.0* | -0.1 | -6.0
O=Cc1ccc2oc3nc4n(c(=O)c3c(=O)c2c1)CCCS4 | -1.1 | 7.7 | 72.8* | 38.2 | 21.7 | 12.0
CN=Cc1nc(-c2ccccc2)oc1O | 4.3 | -2.9 | 7.0 | -43.2 | -3.3 | nt
O=c1cc(CSc2nnc(-c3cccs3)n2Cc2ccccc2)nc2sc3ccccc3n12 | 1.1 | 0.4 | 59.4* | -96.9 | 21.2 | -1.0
CC(C)Nc1nc2ccccc2c(=O)[nH]1 | -7.1 | 5.7 | 7.0 | -7.0 | 2.5 | -2.0
Cc1ccc(/C=C/C(=O)OCC(=O)c2ccc3c(c2)NC(=O)CO3)o1 | 1.8 | nt | nt | nt | nt | nt
CC(=O)Nc1ccc(N(C(=O)c2ccco2)C(C(=O)NC2CCCC2)c2ccncc2)cc1 (centres undefined) | 1.1 | 3.3 | nt | nt | -0.5 | nt
CCCc1cc(C(=O)NC2CCCN(Cc3ccccc3F)C2)no1 (centres undefined) | 2.2 | 2.0 | nt | nt | 0.2 | nt
O=C(COC(=O)c1cnccn1)Nc1ccc2c(c1)OCO2 | -2.4 | -0.2 | 62.2* | -1.0 | -4.3 | 0.0
COc1ccccc1N1CCN(S(=O)(=O)c2cn(C)c(=O)n(C)c2=O)CC1 | -7.9 | 47.0* | 9.4 | -13.2 | -6.8 | 0.0
CCS(=O)(=O)c1nn2c(N)c(/C=C3/C=CC(=O)C(OC)=C3)c(=O)nc2s1 | -74.8 | -15.7 | 57.9* | -41.7 | -32.8 | 0.0
O=C(COC(=O)C1CC(=O)N(Cc2ccco2)C1)c1ccc(OC(=O)c2ccco2)cc1 (centres undefined) | 5.0 | -3.5 | 55.5* | -8.8 | 26.2 | -4.0
O=C(O)c1cc(S(=O)(=O)O)ccc1O | 1.3 | 8.1 | 40.1 | 56.0* | 0.8 | 0.0
NS(=O)(=O)c1cc2c(cc1Cl)NC(Cc1ccccc1)NS2(=O)=O (centres undefined) | -83.3 | -59.0 | -6.4 | 97.4* | -74.0 | nt
CCNc1nc(NCC)n2c(SCC(=O)Nc3ccc(C)c(C)c3)nnc2n1 | 11.6 | -3.3 | nt | nt | 5.0 | nt
CN1C(=O)/C(=C/c2cc(N=Nc3ccccc3)ccc2O)SC1=S | 4.5 | 2.6 | 53.8* | 6.8 | 7.0 | -4.0
O=C1N=c2ccccc2=C1c1[nH]c(=S)[nH]c1O | 2.4 | 13.5 | 65.5* | -24.0 | 15.8 | -4.0
NC1=NC(c2cccc(Cl)c2)N(CCc2ccc(F)cc2)C(N)=N1 (centres undefined) | -8.7 | -0.6 | nt | nt | -1.8 | nt
Cc1ccc(NC(=O)CCn2cccc2)cc1C | -1.7 | 7.2 | 12.9 | 59.9* | 11.0 | -2.0
